According to article PMC7862700, “An all-to-all approach to the identification of sequence-specific readers for epigenetic DNA modifications on cytosine”:

Assays:
Experiment in all cases: DAPPL (digital affinity profiling via proximity ligation, sequencing); 10 mM Tris-HCl pH 7.5, 50 mM NaCl, 1 mM DTT, 4% glycerol, room temperature, 30 min; GST-TFs on glutathione beads, 16-mer random dsDNA library, 0.1% formaldehyde crosslink after washing; high values mean tight binding
Conditions in all cases: protein: recombinant; tags: N-terminal GST; dsDNA, one strand shown
ERF = target: T1, ERF (Homo sapiens, UniProt P50548 1-548)
T1 sequence: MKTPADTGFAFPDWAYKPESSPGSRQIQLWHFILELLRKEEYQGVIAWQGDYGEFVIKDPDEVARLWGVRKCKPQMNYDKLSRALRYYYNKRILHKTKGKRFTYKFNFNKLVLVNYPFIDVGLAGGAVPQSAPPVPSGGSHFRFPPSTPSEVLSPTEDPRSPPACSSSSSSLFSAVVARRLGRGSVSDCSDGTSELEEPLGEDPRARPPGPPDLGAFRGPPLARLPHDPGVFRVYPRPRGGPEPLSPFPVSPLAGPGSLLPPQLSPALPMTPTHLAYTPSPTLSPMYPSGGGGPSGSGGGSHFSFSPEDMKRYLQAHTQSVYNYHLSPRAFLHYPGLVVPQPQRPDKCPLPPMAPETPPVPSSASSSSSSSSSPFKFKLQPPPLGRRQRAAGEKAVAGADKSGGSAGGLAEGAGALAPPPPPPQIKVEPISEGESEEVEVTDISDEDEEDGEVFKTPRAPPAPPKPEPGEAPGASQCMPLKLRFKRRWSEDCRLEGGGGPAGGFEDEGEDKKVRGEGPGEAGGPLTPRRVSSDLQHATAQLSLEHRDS
In short: (§1)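 GST fusions of human transcription factors were expressed in yeast and captured with glutathione beads. Once given DNA barcodes and pooled alongside a tag-only sample, they were incubated for 30 min at room temperature with 200 nmole of a random double-stranded 16-mer DNA library in Tris/NaCl/DTT/glycerol buffer, then washed, crosslinked (0.1% formaldehyde), proximity-ligated, PCR-amplified and sequenced on an Illumina NextSeq500. The binding signal of each hexamer is its read frequency for a factor divided by its frequency for the tag-only sample.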

ETV3L = target: T2, ETV3L (Homo sapiens, UniProt Q6ZN32 1-361)
T2 sequence: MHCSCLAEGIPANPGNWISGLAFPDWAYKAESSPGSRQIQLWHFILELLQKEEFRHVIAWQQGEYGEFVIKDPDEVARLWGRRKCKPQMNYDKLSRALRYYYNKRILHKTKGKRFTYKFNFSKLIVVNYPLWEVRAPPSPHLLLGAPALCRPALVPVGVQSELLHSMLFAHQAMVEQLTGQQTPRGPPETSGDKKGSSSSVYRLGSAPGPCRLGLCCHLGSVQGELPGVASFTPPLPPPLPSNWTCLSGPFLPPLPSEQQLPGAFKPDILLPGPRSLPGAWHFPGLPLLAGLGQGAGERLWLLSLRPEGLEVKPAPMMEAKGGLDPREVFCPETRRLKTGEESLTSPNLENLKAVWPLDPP
In short: as §1

ETS2 = target: T3, ETS2 (Homo sapiens, UniProt P15036 1-469)
T3 sequence: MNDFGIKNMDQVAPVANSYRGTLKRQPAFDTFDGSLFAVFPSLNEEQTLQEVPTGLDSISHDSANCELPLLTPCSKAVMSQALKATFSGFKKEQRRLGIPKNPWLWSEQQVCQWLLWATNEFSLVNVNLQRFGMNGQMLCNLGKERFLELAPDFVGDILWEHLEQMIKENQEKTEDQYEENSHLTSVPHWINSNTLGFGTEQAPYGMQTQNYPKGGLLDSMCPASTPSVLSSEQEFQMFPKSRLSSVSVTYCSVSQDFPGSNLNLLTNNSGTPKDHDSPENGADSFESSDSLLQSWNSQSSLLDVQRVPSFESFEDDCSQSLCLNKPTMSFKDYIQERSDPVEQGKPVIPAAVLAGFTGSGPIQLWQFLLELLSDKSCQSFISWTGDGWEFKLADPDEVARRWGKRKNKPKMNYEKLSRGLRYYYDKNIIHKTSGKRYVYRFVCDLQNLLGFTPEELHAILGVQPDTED
In short: as §1

SPDEF = target: T4, SPDEF (Homo sapiens, UniProt O95238 1-335)
T4 sequence: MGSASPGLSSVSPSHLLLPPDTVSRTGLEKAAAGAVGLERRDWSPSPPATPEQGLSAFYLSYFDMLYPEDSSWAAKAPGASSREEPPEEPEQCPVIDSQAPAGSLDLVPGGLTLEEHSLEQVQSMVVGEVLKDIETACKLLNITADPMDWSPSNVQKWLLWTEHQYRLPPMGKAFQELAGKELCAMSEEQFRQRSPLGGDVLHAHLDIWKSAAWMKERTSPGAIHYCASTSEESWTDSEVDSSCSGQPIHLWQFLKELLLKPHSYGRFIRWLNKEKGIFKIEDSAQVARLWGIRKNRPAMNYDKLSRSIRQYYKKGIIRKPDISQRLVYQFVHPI
In short: as §1

ETV7 = target: T5, ETV7 (Homo sapiens, UniProt Q9Y603 1-341)
T5 sequence: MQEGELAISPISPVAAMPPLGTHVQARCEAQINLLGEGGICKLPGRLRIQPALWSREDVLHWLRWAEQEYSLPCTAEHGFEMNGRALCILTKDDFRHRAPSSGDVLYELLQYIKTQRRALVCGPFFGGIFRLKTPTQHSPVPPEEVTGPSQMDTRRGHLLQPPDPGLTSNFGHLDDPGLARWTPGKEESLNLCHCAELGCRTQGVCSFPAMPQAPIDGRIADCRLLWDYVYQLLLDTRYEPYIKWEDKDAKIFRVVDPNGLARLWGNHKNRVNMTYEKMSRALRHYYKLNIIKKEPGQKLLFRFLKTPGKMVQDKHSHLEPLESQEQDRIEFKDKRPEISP
In short: as §1

ETV3 = target: T6, ETV3 (Homo sapiens, UniProt P41162-2 1-143)
T6 sequence: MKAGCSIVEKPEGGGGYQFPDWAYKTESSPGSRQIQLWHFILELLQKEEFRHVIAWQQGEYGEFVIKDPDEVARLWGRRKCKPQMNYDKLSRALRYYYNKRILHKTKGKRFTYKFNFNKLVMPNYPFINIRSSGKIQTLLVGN
In short: as §1

ETV6 = ETV6 (Homo sapiens, UniProt P41212 1-452)
In short: as §1

Chain of ETV6 (P41212 whole entry): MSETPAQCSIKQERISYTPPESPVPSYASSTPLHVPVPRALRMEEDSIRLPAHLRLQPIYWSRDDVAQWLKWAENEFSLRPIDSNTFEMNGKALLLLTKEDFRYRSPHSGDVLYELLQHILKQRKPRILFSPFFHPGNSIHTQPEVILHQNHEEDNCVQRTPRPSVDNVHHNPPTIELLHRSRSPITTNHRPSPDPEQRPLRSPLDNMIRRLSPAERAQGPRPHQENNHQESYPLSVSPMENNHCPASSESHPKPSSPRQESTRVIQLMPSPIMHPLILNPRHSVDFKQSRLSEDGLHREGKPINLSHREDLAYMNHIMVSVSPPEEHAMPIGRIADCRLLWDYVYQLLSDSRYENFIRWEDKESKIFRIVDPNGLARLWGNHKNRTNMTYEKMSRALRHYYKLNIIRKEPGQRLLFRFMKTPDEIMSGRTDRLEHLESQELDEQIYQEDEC

Sequence	binding signal (ERF)	binding signal (ETV3L)	binding signal (ETS2)	binding signal (SPDEF)	binding signal (ETV7)	binding signal (ETV3)	binding signal (ETV6)
CGCTTG	1.06 fold enrichment (6-mer frequency, TF over GST control)	1.01 fold enrichment (6-mer frequency, TF over GST control)	1.22 fold enrichment (6-mer frequency, TF over GST control)	1.09 fold enrichment (6-mer frequency, TF over GST control)	1.01 fold enrichment (6-mer frequency, TF over GST control)	1.06 fold enrichment (6-mer frequency, TF over GST control)	1.11 fold enrichment (6-mer frequency, TF over GST control)
GGTGTT	1.14 fold enrichment (6-mer frequency, TF over GST control)	1.07 fold enrichment (6-mer frequency, TF over GST control)	1.08 fold enrichment (6-mer frequency, TF over GST control)	1.1 fold enrichment (6-mer frequency, TF over GST control)	1.01 fold enrichment (6-mer frequency, TF over GST control)	1.05 fold enrichment (6-mer frequency, TF over GST control)	1.1 fold enrichment (6-mer frequency, TF over GST control)
TAACAG	1.05 fold enrichment (6-mer frequency, TF over GST control)	1.05 fold enrichment (6-mer frequency, TF over GST control)	1.03 fold enrichment (6-mer frequency, TF over GST control)	1.11 fold enrichment (6-mer frequency, TF over GST control)	1.09 fold enrichment (6-mer frequency, TF over GST control)	1.02 fold enrichment (6-mer frequency, TF over GST control)	1 fold enrichment (6-mer frequency, TF over GST control)
ATGAAG	1.12 fold enrichment (6-mer frequency, TF over GST control)	1.05 fold enrichment (6-mer frequency, TF over GST control)	1.06 fold enrichment (6-mer frequency, TF over GST control)	1.07 fold enrichment (6-mer frequency, TF over GST control)	1.09 fold enrichment (6-mer frequency, TF over GST control)	1.03 fold enrichment (6-mer frequency, TF over GST control)	1.03 fold enrichment (6-mer frequency, TF over GST control)
ATTGAA	1.14 fold enrichment (6-mer frequency, TF over GST control)	1.1 fold enrichment (6-mer frequency, TF over GST control)	1.09 fold enrichment (6-mer frequency, TF over GST control)	1.07 fold enrichment (6-mer frequency, TF over GST control)	1.14 fold enrichment (6-mer frequency, TF over GST control)	1.03 fold enrichment (6-mer frequency, TF over GST control)	1.08 fold enrichment (6-mer frequency, TF over GST control)
TTACGC	1.15 fold enrichment (6-mer frequency, TF over GST control)	1.05 fold enrichment (6-mer frequency, TF over GST control)	1.1 fold enrichment (6-mer frequency, TF over GST control)	1.08 fold enrichment (6-mer frequency, TF over GST control)	1.02 fold enrichment (6-mer frequency, TF over GST control)	1.16 fold enrichment (6-mer frequency, TF over GST control)	1.11 fold enrichment (6-mer frequency, TF over GST control)
TCGATA	1.24 fold enrichment (6-mer frequency, TF over GST control)	1.13 fold enrichment (6-mer frequency, TF over GST control)	1.06 fold enrichment (6-mer frequency, TF over GST control)	1.07 fold enrichment (6-mer frequency, TF over GST control)	1.07 fold enrichment (6-mer frequency, TF over GST control)	1.11 fold enrichment (6-mer frequency, TF over GST control)	1.01 fold enrichment (6-mer frequency, TF over GST control)
GCACGC	1.09 fold enrichment (6-mer frequency, TF over GST control)	1.07 fold enrichment (6-mer frequency, TF over GST control)	1 fold enrichment (6-mer frequency, TF over GST control)	1.04 fold enrichment (6-mer frequency, TF over GST control)	1.07 fold enrichment (6-mer frequency, TF over GST control)	1.14 fold enrichment (6-mer frequency, TF over GST control)	1.07 fold enrichment (6-mer frequency, TF over GST control)
CGAGTT	1.08 fold enrichment (6-mer frequency, TF over GST control)	1.16 fold enrichment (6-mer frequency, TF over GST control)	1.07 fold enrichment (6-mer frequency, TF over GST control)	1.02 fold enrichment (6-mer frequency, TF over GST control)	1.08 fold enrichment (6-mer frequency, TF over GST control)	1.12 fold enrichment (6-mer frequency, TF over GST control)	1.13 fold enrichment (6-mer frequency, TF over GST control)
TACTGA	1.17 fold enrichment (6-mer frequency, TF over GST control)	1.13 fold enrichment (6-mer frequency, TF over GST control)	1.1 fold enrichment (6-mer frequency, TF over GST control)	1.14 fold enrichment (6-mer frequency, TF over GST control)	1.01 fold enrichment (6-mer frequency, TF over GST control)	1.11 fold enrichment (6-mer frequency, TF over GST control)	
GCCAAT	1.11 fold enrichment (6-mer frequency, TF over GST control)	1.05 fold enrichment (6-mer frequency, TF over GST control)	1.06 fold enrichment (6-mer frequency, TF over GST control)	1.07 fold enrichment (6-mer frequency, TF over GST control)	1.06 fold enrichment (6-mer frequency, TF over GST control)	1.1 fold enrichment (6-mer frequency, TF over GST control)	
GGCCTC	1.12 fold enrichment (6-mer frequency, TF over GST control)	1.12 fold enrichment (6-mer frequency, TF over GST control)	1.09 fold enrichment (6-mer frequency, TF over GST control)	1.08 fold enrichment (6-mer frequency, TF over GST control)	1.05 fold enrichment (6-mer frequency, TF over GST control)	1.1 fold enrichment (6-mer frequency, TF over GST control)	1.09 fold enrichment (6-mer frequency, TF over GST control)
AGCTAA	1.1 fold enrichment (6-mer frequency, TF over GST control)	1.05 fold enrichment (6-mer frequency, TF over GST control)	1.15 fold enrichment (6-mer frequency, TF over GST control)	1.02 fold enrichment (6-mer frequency, TF over GST control)	1.1 fold enrichment (6-mer frequency, TF over GST control)	1.1 fold enrichment (6-mer frequency, TF over GST control)	
TCACAG	1.02 fold enrichment (6-mer frequency, TF over GST control)	1.13 fold enrichment (6-mer frequency, TF over GST control)	1.06 fold enrichment (6-mer frequency, TF over GST control)	1.05 fold enrichment (6-mer frequency, TF over GST control)	1.11 fold enrichment (6-mer frequency, TF over GST control)	1.06 fold enrichment (6-mer frequency, TF over GST control)	1.11 fold enrichment (6-mer frequency, TF over GST control)
ATCAAT	1.15 fold enrichment (6-mer frequency, TF over GST control)	1.03 fold enrichment (6-mer frequency, TF over GST control)	1.05 fold enrichment (6-mer frequency, TF over GST control)	1.03 fold enrichment (6-mer frequency, TF over GST control)	1.12 fold enrichment (6-mer frequency, TF over GST control)	1.14 fold enrichment (6-mer frequency, TF over GST control)	1.07 fold enrichment (6-mer frequency, TF over GST control)
GGCATT	1.08 fold enrichment (6-mer frequency, TF over GST control)	1.06 fold enrichment (6-mer frequency, TF over GST control)	1.09 fold enrichment (6-mer frequency, TF over GST control)	1 fold enrichment (6-mer frequency, TF over GST control)	1.05 fold enrichment (6-mer frequency, TF over GST control)	1.07 fold enrichment (6-mer frequency, TF over GST control)	1.12 fold enrichment (6-mer frequency, TF over GST control)
